The list is not random: actives were taken first. Their share in the collection is about 9%.
HTT ATP protect = cytoprotection in Huntington HTT-Q103 PC12 cell model; PC12 HTT-Q103 induced, cytoprotection, ATP luminescence, 40 h; Potency, µM (highest dose often 56.4 µM), actives largely listed as activators; 0.14% of 230,000 active; AID 1471; also: nearly all actives have a fitted effect of over 45% in size
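Rat PC12, Q103 Htt exon1-GFP fusion, ecdysone promoter; tebufenozide inducer 100 nM final; compound titration; qHTS, 1500 cells/well; ATPlite luminescent read.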
LMNA splice mod = changes lamin A minigene splicing in HeLa cells. 0.01% of 200,000 active. HeLa LMNA splicing GFP/RFP minigene ratio, 48 h. AID 1487. Potency, µM (series often up to 46.1 µM), usual class: inhibitors; active = well fitted inhibition curve with a large enough effect in the signal ratio, with a control signal flat, not every such curve was filed as active; inconclusive = small, poorly fitted or top-dose-only effect, or effect the other way, or a change in a side signal; the % refers to the signal ratio
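S3 HeLa stable clones carrying a lamin A-EGFP splicing minigene plus DsRed2 were seeded at 600 cells/well in Opti-MEM with 2% FBS, pin-dosed and incubated 48 h at 37°C. Acumen cytometry (488 nm) gave the GFP/RFP total-intensity ratio.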
ALDH1A1 inh = blocks purified human ALDH1A1 activity. 7.3% of 220,000 active. Purified ALDH1A1, NADH fluorescence, propionaldehyde substrate. Potency, µM (doses to about 75.3 µM), hits mostly inhibitors. P00352; active = well fitted inhibition curve with a large enough effect, not every such curve was filed as active; inconclusive = small, poorly fitted or top-dose-only effect, or another doubt; inactive = no such curve, though single readings can be large or run the other way
Target sequence (P00352 whole entry, looked up): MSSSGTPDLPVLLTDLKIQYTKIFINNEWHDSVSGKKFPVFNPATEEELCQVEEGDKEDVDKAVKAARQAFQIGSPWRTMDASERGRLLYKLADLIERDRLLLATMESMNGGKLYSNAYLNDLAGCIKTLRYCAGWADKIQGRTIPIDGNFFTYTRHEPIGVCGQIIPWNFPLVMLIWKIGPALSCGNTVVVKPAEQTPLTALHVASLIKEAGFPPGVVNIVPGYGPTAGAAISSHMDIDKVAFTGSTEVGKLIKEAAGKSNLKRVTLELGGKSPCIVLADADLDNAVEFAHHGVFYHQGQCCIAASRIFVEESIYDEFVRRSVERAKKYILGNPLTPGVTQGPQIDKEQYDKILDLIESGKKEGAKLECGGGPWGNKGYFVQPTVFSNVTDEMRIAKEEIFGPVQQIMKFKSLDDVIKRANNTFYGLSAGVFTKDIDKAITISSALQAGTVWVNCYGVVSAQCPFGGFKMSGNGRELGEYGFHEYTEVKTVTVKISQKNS
HPGD inh = inhibitors of human 15-hydroxyprostaglandin dehydrogenase (HPGD); AID 894; 4.3% of 150,000 active; purified HPGD, NADH fluorescence kinetic, PGE2 substrate; Potency, µM, hits mostly inhibitors; P15428; active = well fitted inhibition curve with a large enough effect, not every such curve was filed as active; inconclusive = small, poorly fitted or top-dose-only effect, or another doubt; inactive = no such curve, though single readings can be large or run the other way
Target sequence (P15428 whole entry, looked up): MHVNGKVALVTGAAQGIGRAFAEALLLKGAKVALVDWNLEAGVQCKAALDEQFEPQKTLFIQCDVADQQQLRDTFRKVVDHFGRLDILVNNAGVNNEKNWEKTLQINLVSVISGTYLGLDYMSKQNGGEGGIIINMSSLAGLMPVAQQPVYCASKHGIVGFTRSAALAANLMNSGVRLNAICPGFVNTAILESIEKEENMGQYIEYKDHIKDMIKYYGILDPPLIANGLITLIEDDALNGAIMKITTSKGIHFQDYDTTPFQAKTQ
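20 nM HPGD preincubated 15 min at room temperature with compound in 50 mM Tris-HCl pH 8, 0.01% Tween 20. Started with 1 mM NAD+ and 30 uM prostaglandin E2; NADH fluorescence (360/450 nm) read 5 times over 30-s intervals, last minus first.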
HttQ103 aggreg = mutant huntingtin aggregation inhibition. Potency, µM (series often up to 46.1 µM), most hits filed as inhibitors. 1.1% of 220,000 active. PC12 HttQ103-GFP aggregates, Acumen cytometry, 40 h; also: nearly all actives have a fitted effect of over 60% in size
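Huntingtin Q103 exon 1–GFP aggregates in induced PC12 cells (100 nM tebufenozide) were quantified by cytometry from lysates, with compounds dosed in titration.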
Luc counter = counter-screen: inhibitors of Kinase-Glo firefly luciferase | Q27757 | 0.28% of 200,000 active | AID 1379 | Potency, µM (highest dose often 38.3 µM), hits mostly inhibitors | Kinase-Glo luciferase, ATP luminescence, 8 min; also: nearly all actives have a fitted effect of over 60% in size
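Recombinant Kinase-Glo luciferase, 10 uM ATP (linear range), luciferin; imidazole pH 7.2 / KCl / MgCl2 / Tween / BSA buffer; 8 min RT; luminescence.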
Hits are given with their value; - = inactive; ? = inconclusive; . = not tested or not shown; [ ] = another dose, or the depositor's remark. Unless noted, calls follow the shape of the dose curve; as a rule, active = well fitted curve in the direction sought with a large enough effect; inconclusive = small, poorly fitted or top-dose-only effect, or another doubt; inactive = no such curve, though single readings can be large; an effect the other way counts as inactive or inconclusive.

SMILES	HTT ATP protect	LMNA splice mod	ALDH1A1 inh	HPGD inh	HttQ103 aggreg	Luc counter
COc1cccc(C(=O)C2CCCN(Cc3ccc4nonc4c3)C2)c1 (stereo not drawn)	-[10 µM]	-	-	.	-[9.22 µM]	-
O=c1[nH]c(=O)n(Cc2ccccc2)c(O)c1C=NCCN1CCNCC1	-[10 µM]	-	16µM	22µM	-	-
CC1CN=C(Nc2ccccc2)S1 (stereo not drawn)	-[10 µM]	-	-	8.91µM	-	-
CCCCC(C)C(OC(=O)CC(CC(=O)O)C(=O)O)C(CC(C)CC(O)CCCCC(O)CC(O)C(C)N)OC(=O)CC(CC(=O)O)C(=O)O (stereo not drawn)	.	-	-	-	-	-
C/C(CC(c1ccccc1)c1c(O)c2ccccc2oc1=O)=N\NC(N)=S (stereo not drawn)	.	?	?	?	?	-
N#CC(C#N)=NNc1ccc(OC(F)(F)F)cc1	-	.	2.8µM	-	.	-
CC(=O)Nc1ccc(N=Cc2c(O)n(Cc3ccco3)c(=O)[nH]c2=O)cc1	-[10 µM]	?	9.46µM	.	-[9.22 µM]	.
CC(C)COc1ccc(C2(C#N)CC[N+](C)(C)CC2)cc1	-	-	-	-	-	-
Nc1nc2c(ncn2[C@@H]2O[C@H](CO)[C@@H](O)[C@@H]2O)c(=[SH+])[nH]1.O=[N+]([O-])c1ccc(O)[c]([Hg])c1	.	.	0.0501µM	0.0251µM	.	2.82µM
O=C1NC(=O)C(C(CC(=O)c2ccccc2)c2ccccc2)C(=O)N1 (stereo not drawn)	-[10 µM]	-	0.1µM	.	-[9.22 µM]	-
CC(=O)NC1CC2CCCC(C1)N2 (stereo not drawn)	-	-	?	-	-	-
O=C(O)C1Sc2[nH]c(=O)sc2C2c3cc(Cl)ccc3OC(=O)C12 (stereo not drawn)	-[0.074 µM]	-	12.6µM	?	-	-
Cc1cc(C)cc(N2C(=O)NC(=O)/C(=C\C=C\c3ccco3)C2=O)c1	-[10 µM]	?	?	10µM	?	-
Cc1cc(SCc2sc(-c3ccc(C(F)(F)F)c(F)c3)nc2C)ccc1OCC(=O)O	-	.	?	10µM	.	-
Cc1ccc(N2C(=O)NC(=O)/C(=C/C=C/c3ccco3)C2=O)cc1	-[10 µM]	?	?	7.1µM	?	-
O=C1/C(=C/c2cccnc2)SC(=NCc2ccccc2)N1Cc1ccccc1	-	?	0.562µM	.	?	-
CCOc1c(Cl)cc(CNc2ccc(S(N)(=O)=O)cc2)cc1OC	-[10 µM]	?	-	25.1µM	-	-
c1ccc(-c2[nH]c(-c3ccccc3)[n+](CC3CO3)c2-c2ccccc2)cc1 (stereo not drawn)	-[10 µM]	?	?	-	-	-
COC(=O)c1ccc(N2C(=O)CC(N3CCC(n4c(=O)[nH]c5ccccc54)CC3)C2=O)cc1 (stereo not drawn)	-[0.074 µM]	-	10µM	-	-	-
Cc1ccc(/C=C2/C(=O)NC(=O)N(C)C2=O)cc1	-[0.074 µM]	-	-	-	-	-
C[C@@H]1Cc2cc3c(cc2C(c2ccc(N)cc2)=NN1)OCO3	-[1.9 µM]	.	.	.	.	.
CCCCCn1c(=O)c(C(=O)NCc2ccncc2)c(O)c2ccccc21	-[10 µM]	?	?	?	22.4µM	-
C[C@@H](C(=O)O)c1ccc(C(=O)c2cccs2)cc1	-	?	-	-	-	-
CSc1ccc(C(=O)C(C)(C)N2CCOCC2)cc1	-	-	8.9µM	-	-	-
CN1C(=O)NC(=O)/C(=C/c2ccc([N+](=O)[O-])o2)C1=O	-[10 µM]	.	?	.	-[9.22 µM]	.
SMILES	HTT ATP protect	LMNA splice mod	ALDH1A1 inh	HPGD inh	HttQ103 aggreg	Luc counter
COc1cc(O)c(C(=O)c2ccccc2)cc1S(=O)(=O)O	?	?	13µM	-	-	-
CCCCN1C(=O)/C(=C\c2ccco2)C(=O)N(CCc2ccccc2)C1=O	-	-	-	32µM	-	-
CCOC(=O)c1c(-n2c(C)cc(C=C3C(=O)NC(=O)NC3=O)c2C)sc2c1CCCC2	-	?	-	-	?	-
CN1C(=O)C(Cc2c[nH]c3ccccc23)C(=O)N(C)C1=O	-[0.074 µM]	-	14µM	?	-	-
CCOC(=O)N(c1ccccc1)P1(=S)OCCO1	-	-	?	?	-	-
NC(=S)N/N=C/c1coc2ccccc2c1=O	?	-	14µM	-	?	-
Oc1cc[c]([Hg][Cl])cc1	-	.	.	.	2.5µM	.
O=C(OC1Cc2c(O)cc(O)cc2OC1c1cc(O)c(O)c(O)c1)c1cc(O)c(O)c(O)c1 (stereo not drawn)	.	-	?	14µM	.	-
CC1(C)CC(=O)C2=C(C1)OC(N)=C([N+](=O)[O-])C2c1ccc(C#N)s1 (stereo not drawn)	-[10 µM]	.	20µM	.	-[9.22 µM]	-
Cn1cccc1/C=C1/C(=O)NC(=S)N(Cc2ccc(F)cc2)C1=O	-[10 µM]	.	.	.	-[9.22 µM]	.
C=CCn1c(O)c(C=NCCN(C)C)c(=O)[nH]c1=O	-	-	-	-	-	-
Cc1cccc(OC(C)C(=O)NCC2(N(C)C)CCCCC2)c1C (stereo not drawn)	.	-	.	.	.	.
Cc1ccc(Sc2ccc(C=C3C(=O)N(C)C(=O)N(C)C3=O)o2)cc1	-	.	4.5µM	.	-	-
CCn1c(N)c(C(=O)NC)sc1=S	-	-	2.8µM	3.5µM	-	-
C=CCNc1nnc(Sc2ncccc2[N+](=O)[O-])s1	-	.	?	.	?	-
CC(C)c1ccc(N2C(=O)NC(=O)/C(=C/C=C/c3ccco3)C2=O)cc1	.	-	-	3.2µM	?	-
O=P1(Nc2cccnc2)COc2ccccc2OC1	-[0.074 µM]	-	-	7.08µM	-	-
COc1ccc(C2SCC(=O)Nc3c2c(C)nn3C2CCOC(C)(C)C2)cc1 (stereo not drawn)	-	-	?	-	-	-
CCc1ccc(N2C(=O)NC(=O)/C(=C\C=C\c3ccco3)C2=O)cc1	-[10 µM]	.	.	.	-[9.22 µM]	.
CN1C(=O)C(=Cc2ccc(N3CCCCCC3)o2)C(=O)N(C)C1=S	-	-	?	-	-	-
[O-]/[N+](=C/c1cccnc1)c1ccc(Br)cc1	-[10 µM]	-	1.8µM	-	-	-
N#CC(C(=O)C12CC3CC(CC(C3)C1)C2)c1nc2ccccc2[nH]1 (stereo not drawn)	-	?	-	-	?	-
COC(=O)C1(O)CC2OC1(C)n1c3ccccc3c3c4c(c5c6ccccc6n2c5c31)C(=O)NC4 (stereo not drawn)	-[10 µM]	.	-[13.5 µM]	-	.	-
CC1=C(C(=O)OC(C)C)[C@]2(C(=O)N(CC(N)=O)c3ccccc32)C(C#N)=C(N)O1	-[10 µM]	-	-	-	-	-
C=C(COC(=O)CCC(=O)O)CC1CC(O)[C@]2(C)OC3CC4OC5C[C@]6(C)O[C@]7(C)CCC8OC9C[C@]%10(C)OC%11C(C)=CC(=O)OC%11CC%10OC9C[C@@H](C)C8OC7CC6O[C@]5(C)C/C=C\C4OC3CC2O1 (stereo partly drawn)	-[10 µM]	.	.	.	?	.
SMILES	HTT ATP protect	LMNA splice mod	ALDH1A1 inh	HPGD inh	HttQ103 aggreg	Luc counter
CCOc1ccc(N2C(=O)/C(=C\c3cccs3)C(=O)NC2=S)cc1	-	-	18µM	.	-	-
CC1CN=C(Nc2ccc(N(C)C)cc2)S1 (stereo not drawn)	-	-	-	.	-	.
Cc1cc(C)n2nc(SC(C)C(=O)N3CCC4(CC3)OCCO4)nc2n1 (stereo not drawn)	-	-	-	-	-	-
O=C1NC(=O)N(c2ccccc2)C(=O)/C1=C\C=C\c1ccccc1	-[10 µM]	?	10µM	.	-[9.22 µM]	.
N#Cc1ccc(NC(=O)CN2CCCC2)cc1Cl	-	.	-	.	-	-
O=C(O)c1cc(Cl)ccc1Cl	-	.	?	-	.	.
CC(C)N[C@@H](C)Cc1ccc(I)cc1	-[1.9 µM]	.	.	.	.	.
O=C(O)/C=C\C(=O)O	-	.	-	-	.	.
[N-]=[N+]=[N-]	-	.	17.8µM	-	.	.

Compound activity: PubChem BioAssay, National Center for Advancing Translational Sciences (NCATS)
